This passage reports z-score and composite z-score results from PubChem BioAssay.

Assay [1] in a line: HepG2 liver cancer cell viability effects, profiling panel, resazurin fluorescence, 24 h, PK04 Diversity Set (AID 1172). The note with it: higher = more signal. (Resazurin is reduced to fluorescent resorufin, in cell work by metabolically active cells.)
The nature of assay [2]: basal S. cerevisiae growth modulation, no modifier, primary screen, OD600, strain BY4716, 24 h, basal condition (AID 1173). The note with it: OD600, 24 h, higher = more signal, called active from +8 up or from −8 down.
The nature of assay [3]: MM1S myeloma cell viability, profiling panel, resazurin fluorescence, basal, 24 h, PK04 Diversity Set (AID 1174).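 Further: MM1S multiple myeloma cell line.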 As to conditions: higher = more signal, called active from +8 up or from −8 down.
Assay [4] deals with Dihydroorotate dehydrogenase (quinone), mitochondrial (Plasmodium falciparum (isolate 3D7)) (UniProt Q08210). Kind of assay: PfDHODH enzyme inhibitors, primary screen, biochemical, C-terminal His tag, absorbance 600 nm (AID 1175).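 Further: recombinant parasite enzyme with a five histidine tag at its C terminus.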 The note with it: DCIP absorbance 600 nm, higher = more signal, called active from +8 up or from −8 down.
Dihydroorotate dehydrogenase (quinone), mitochondrial (Plasmodium falciparum (isolate 3D7)), sequence (Q08210 whole entry, looked up): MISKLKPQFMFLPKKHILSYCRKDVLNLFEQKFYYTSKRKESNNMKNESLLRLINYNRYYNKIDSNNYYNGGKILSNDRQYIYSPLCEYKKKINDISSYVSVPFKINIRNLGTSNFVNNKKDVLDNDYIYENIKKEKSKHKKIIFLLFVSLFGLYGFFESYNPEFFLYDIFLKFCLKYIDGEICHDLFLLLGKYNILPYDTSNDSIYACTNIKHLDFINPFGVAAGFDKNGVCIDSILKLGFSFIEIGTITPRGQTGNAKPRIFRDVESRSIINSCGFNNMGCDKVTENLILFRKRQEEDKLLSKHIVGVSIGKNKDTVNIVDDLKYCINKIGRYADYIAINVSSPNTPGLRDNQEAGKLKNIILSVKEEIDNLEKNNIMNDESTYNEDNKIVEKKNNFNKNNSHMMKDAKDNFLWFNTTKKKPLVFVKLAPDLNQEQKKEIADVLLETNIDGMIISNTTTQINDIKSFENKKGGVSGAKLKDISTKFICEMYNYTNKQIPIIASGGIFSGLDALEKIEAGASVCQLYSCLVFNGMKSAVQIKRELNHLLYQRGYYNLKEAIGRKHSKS
Assay [5] can be described thus: P. aeruginosa biofilm formation inhibitors, primary screen, strain PAO1, LB-PBS medium, absorbance 600 nm (AID 1176). The note with it: P. aeruginosa PAO1 growth/biofilm, A600, 12 h; higher = more signal.
Assay [6] is described as follows: S. cerevisiae RM11-1a growth modifiers, primary screen, strain RM11-1a, OD600, basal, 24 h (AID 1177).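 Further: cultures grown under basal conditions with no added stressor.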 As to conditions: OD600, 24 h, higher = more signal, called active from +8 up or from −8 down.
Assay [7] is described as follows: E. coli acrAB mutant growth effects, primary screen, E. coli filamentation inducers, strain DRC39, OD650, 24 h (AID 1178).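 Further: growth measured as culture turbidity by optical density at 650 nm.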 The note with it: higher = more signal, called active from +8 up or from −8 down.
Assay [8] can be described thus: E. coli acrAB mutant growth effects, primary screen, E. coli filamentation inducers, strain DRC39, OD650, 48 h (AID 1179).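 Further: screen aims at cell division blockers that make cells filament.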 As to conditions: E. coli DRC39 delta-acrAB growth, higher = more signal, called active from +8 up or from −8 down.
The nature of assay [9]: RPMI8226 myeloma cell viability, profiling panel, resazurin fluorescence, basal, 24 h, PK04 Diversity Set (AID 1180).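 Further: RPMI8826 multiple myeloma cell line at 5000 cells per well.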 As to conditions: higher = more signal.
Assay [10] deals with E3 ubiquitin-protein ligase XIAP (Homo sapiens) (UniProt P98170). Kind of assay: XIAP binders, primary screen, biophysical, small-molecule microarray, fluorescence 635 nm (AID 1181).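 Further: score merges 667 nm emission and signal to noise over triplicate slides.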 The note with it: small-molecule microarray binding, higher = more signal.
E3 ubiquitin-protein ligase XIAP (Homo sapiens), sequence (P98170 whole entry, looked up): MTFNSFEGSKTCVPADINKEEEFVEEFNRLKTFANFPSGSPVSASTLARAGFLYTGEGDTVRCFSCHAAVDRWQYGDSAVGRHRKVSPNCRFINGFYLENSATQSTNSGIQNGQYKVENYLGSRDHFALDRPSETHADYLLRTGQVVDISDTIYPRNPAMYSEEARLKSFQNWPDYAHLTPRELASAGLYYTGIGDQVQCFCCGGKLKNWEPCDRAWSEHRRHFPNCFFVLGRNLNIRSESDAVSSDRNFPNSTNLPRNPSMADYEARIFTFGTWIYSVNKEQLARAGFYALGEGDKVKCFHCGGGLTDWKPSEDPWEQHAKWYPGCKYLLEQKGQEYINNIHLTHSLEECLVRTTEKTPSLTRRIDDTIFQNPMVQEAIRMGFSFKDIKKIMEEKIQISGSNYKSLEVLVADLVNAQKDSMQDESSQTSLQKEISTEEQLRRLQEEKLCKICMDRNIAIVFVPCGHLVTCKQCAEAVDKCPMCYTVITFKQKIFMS
Assay [11] concerns XIP peptide (Xip251-270) binding. Kind of assay: small-molecule binders of XIP peptide, primary screen, biochemical, small-molecule microarray, fluorescence 635/667 nm, 0.1 µg/mL protein (AID 1182). As to conditions: fluorescent protein binding, 635 nm, higher = more signal, called active from +8 up or from −8 down.
A further assay concerns XIP peptide (Xip251-270). Kind of assay: small-molecule binders of XIP peptide, primary screen, biochemical, small-molecule microarray, fluorescence 635/667 nm, 0.5 µg/mL protein (AID 1183). As to conditions: small-molecule microarray binding, fluorescence 635 nm; higher = more signal.
Assay [12] can be described thus: Plasmodium falciparum growth inhibition, primary screen, strain 3D7, DAPI fluorescence, 100 nL (AID 1184).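 Further: parasites grown inside human red blood cells in medium with human serum.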 The note with it: P. falciparum 3D7 growth, 3 d, higher = more signal.
For assay [13], the target named is Homeobox protein Hox-A13 (Mus musculus) (UniProt Q62424). Kind of assay: inhibitors of HoxA13-DNA binding, primary screen, biochemical, fluorescence polarization, labeled oligonucleotide (AID 1185). As to conditions: 15 min, higher = more signal, called active from +8 up or from −8 down. A general note: In fluorescence polarisation assays a small probe gives low polarisation when free and higher when bound to something large.
Homeobox protein Hox-A13 (Mus musculus), sequence (Q62424 whole entry, looked up): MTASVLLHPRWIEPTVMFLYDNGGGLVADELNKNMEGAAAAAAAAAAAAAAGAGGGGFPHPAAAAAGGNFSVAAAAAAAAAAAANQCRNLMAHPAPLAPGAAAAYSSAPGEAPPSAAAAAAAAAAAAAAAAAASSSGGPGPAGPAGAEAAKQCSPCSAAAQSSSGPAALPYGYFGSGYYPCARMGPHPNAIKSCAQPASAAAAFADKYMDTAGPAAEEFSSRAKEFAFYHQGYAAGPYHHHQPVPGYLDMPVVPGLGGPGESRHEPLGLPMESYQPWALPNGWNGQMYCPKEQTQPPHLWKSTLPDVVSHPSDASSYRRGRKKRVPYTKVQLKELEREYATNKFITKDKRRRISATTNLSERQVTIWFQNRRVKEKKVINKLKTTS

The nature of assay [14]: inhibitors of hydroxyurea-induced Chk1 phosphorylation, primary screen, imaging, HeLa, phospho-Chk1 antibody, percent positive cells (AID 1186). The note with it: hydroxyurea-induced phospho-Chk1 immunofluorescence imaging, higher = more signal.
Assay [15] can be described thus: inhibitors of hydroxyurea-induced Chk1 phosphorylation, primary screen, imaging, HeLa, phospho-Chk1 nuclear intensity (AID 1187). As to conditions: hydroxyurea-induced phospho-Chk1 immunofluorescence imaging, higher = more signal.

Calls of active or inactive are those of the source. Unless noted, how the calls were made is not given here.

Consider `COC(=O)[C@@H]1N=C(c2ccc(OCCCO)cc2)O[C@@H]1c1ccccc1CN=[N+]=[N-]`, for which the z-score in assay [1] is 1.25; in assay [2], -1.46 (inactive); in assay [3], 0.55 (inactive); in [5], -0.636 (inactive); in assay [6] it was 0.657 (inactive); in assay [7] it was 0.0547 (inactive). The z-score is 0.396 (inactive) in assay [8]; 0.11 in assay [9]; -0.776 in assay [12]; -2.74 (inactive) in assay [13]; -0.196 (inactive) in assay [14]; -0.0701 (inactive) in assay [15]. The composite z-score is -0.487 (inactive) in assay [4], 0.279 in assay [10], 0.0222 (inactive) in assay [11] and 0.362 with XIP peptide (Xip251-270).
Regarding `CCCCC(=C=CC[C@@H](O)c1ccc(OCCO)cc1)C[C@@H](O)c1ccccn1`, the z-score in assay [1] was -0.517; in assay [2], -1.12 (inactive); in assay [3], -0.769 (inactive); in assay [5], 0.932 (inactive); in [6] it was 0.43 (inactive); in assay [7], 0.753 (inactive). Besides, the z-score in assay [8] was 0.239 (inactive); in assay [9], -0.541; in assay [12] it was -0.979; in assay [13], -5.87 (inactive); in assay [14], 0.784 (inactive); in assay [15], 0.744 (inactive). Also, the composite z-score in assay [4] was -8.71 (active); in assay [10] it was 0.133; in assay [11], 0.0856 (inactive); with XIP peptide (Xip251-270), -0.24.
In the case of `C=CCC(OC(C)=O)[C@@H]1[C@@H](N(Cc2ccc(-c3ccccc3)cc2)C(=O)c2cccc3ccccc23)c2cc(OCCCO)ccc2N1C(=O)c1ccc2ccccc2c1` (some centres undefined), the z-score in [1] was -0.784; in assay [2], -0.185 (inactive); in assay [3] it was -0.967 (inactive); in [5], 0.48 (inactive); in [6], -0.865 (inactive); in assay [7], 0.144 (inactive). In addition, the z-score was -0.455 (inactive) in assay [8]; -1.3 in assay [9]; -1.76 in [12]; -1.33 (inactive) in assay [13]; -0.293 (inactive) in assay [14]; -0.006 (inactive) in assay [15]. In addition, the composite z-score in assay [4] was -0.318 (inactive); in assay [10], -0.0017; in assay [11] it was 0.15 (inactive); with XIP peptide (Xip251-270) it was -0.0461.
As for `CC(=O)n1cc(C(O)C2C=CC3C(=O)N(c4ccccc4)C(=O)C3N2Nc2ccccc2F)c2ccccc21` (centres undefined), the z-score in assay [1] was 0.68; in assay [2], -1.34 (inactive); in [3] it was -0.223 (inactive); in assay [5], 1.54 (inactive); in assay [6], -0.86 (inactive); in assay [7] it was 0.8 (inactive). Besides, the z-score in assay [8] was 0.86 (inactive); in assay [9], 0.0072; in assay [12], -0.153; in [13] it was -4.01 (inactive); in assay [14], -0.0566 (inactive); in assay [15] it was 0.153 (inactive). Further, the composite z-score in assay [4] was -0.349 (inactive); in assay [10] it was 0.439; in assay [11], 0.0433 (inactive); in the assay on XIP peptide (Xip251-270), 0.752.
As for `CCCCC=C[C@@H](NC(=O)c1ccc(C(F)(F)F)cc1)c1ccccc1`, the z-score in [1] is 1.64; in assay [2], -0.118 (inactive); in assay [3], 0.423 (inactive); in assay [5] it was -0.222 (inactive); in assay [6], 0.562 (inactive); in assay [7] it was -0.244 (inactive). Also, the z-score in assay [8] is 0.291 (inactive); in assay [9], 1.1; in assay [12], 0.185; in [13], -3.7 (inactive); in assay [14], -0.587 (inactive); in assay [15], -1.16 (inactive). In addition, the composite z-score in assay [4] is -0.101 (inactive); in [10] it was 0.0699; in assay [11] it was 0.0581 (inactive); in the assay with XIP peptide (Xip251-270), -0.11.
In the case of `O=C1OCCC=C[C@H]2OC34C=CCN(CCN5CCOCC5)C(=O)[C@H]3N(CCCO)C(=O)[C@@H]4C12` (some centres undefined), the z-score was -0.368 in assay [1]; -0.494 (inactive) in assay [2]; -0.525 (inactive) in assay [3]; -0.481 (inactive) in assay [5]; 0.23 (inactive) in [6]; -0.418 (inactive) in [7]. The z-score in assay [8] is -0.822 (inactive); in assay [9], -0.62; in assay [12], -1.72; in assay [13] it was -3.86 (inactive); in assay [14] it was -0.46 (inactive); in assay [15] it was -0.374 (inactive). For the same molecule, the composite z-score in assay [4] is 0.394 (inactive); in [10], 0.0143; in assay [11], 0.186 (inactive); in the assay with XIP peptide (Xip251-270) it was 0.0388.
For the molecule `C=CCNC(=O)[C@@H]1[C@H]2C(=O)O[C@H](c3ccccc3)[C@H](c3ccccc3)N2[C@H](c2ccccc2OCCO)[C@@]12C(=O)N(C(=O)OCCOC)c1ccc(C#CCCO)cc12`, the z-score is -0.301 in assay [1]; 0.858 (inactive) in [2]; -1.02 (inactive) in assay [3]; 1.32 (inactive) in [5]; 2.15 (inactive) in assay [6]; 0.251 (inactive) in assay [7]. The z-score was 0.569 (inactive) in assay [8]; -1.56 in assay [9]; -2.09 in assay [12]; -1.71 (inactive) in assay [13]; -0.37 (inactive) in assay [14]; -0.538 (inactive) in [15]. The composite z-score in assay [4] was -0.202 (inactive); in assay [10] it was -0.0347; in assay [11], 0.397 (inactive); in the assay on XIP peptide (Xip251-270), 0.683.
Take `CCCCC(=C=CC[C@@H](O)c1cccc(OCCO)c1)CCO`: the z-score in assay [1] is 0.695; in assay [2], -1.26 (inactive); in assay [3], -0.0452 (inactive); in [5], 0.424 (inactive); in assay [6], 0.549 (inactive); in assay [7] it was 1.14 (inactive). In addition, the z-score in assay [8] is 0.839 (inactive); in assay [9], 1.37; in assay [12], -0.0161; in assay [13] it was -2.25 (inactive); in [14], -0.875 (inactive); in [15], -0.341 (inactive). Further, the composite z-score in [4] was -0.376 (inactive); in assay [10], -0.0853; in assay [11], -0.0509 (inactive); in the assay on XIP peptide (Xip251-270), 0.106.
For `C=CCC(OC(C)=O)[C@@H]1[C@@H](N(Cc2ccc(-c3cccc(C(F)(F)F)c3)o2)C(=O)Cc2ccc(OC)cc2)c2cc(OCCCO)ccc2N1C(=O)c1ccc2ccccc2n1` (some centres undefined), the z-score in [1] was -0.777; in [2], -0.791 (inactive); in assay [3], 0.271 (inactive); in assay [5], -0.817 (inactive); in assay [6], -0.188 (inactive); in [7] it was -0.267 (inactive). In addition, the z-score is -0.446 (inactive) in assay [8]; 0.0494 in assay [9]; -2.2 in assay [12]; -2.25 (inactive) in assay [13]; 0.401 (inactive) in [14]; 0.966 (inactive) in [15]. Moreover, the composite z-score in [4] was -0.0941 (inactive); in assay [10], 0.36; in assay [11] it was -0.155 (inactive); in the assay on XIP peptide (Xip251-270), -0.118.
